Assay results published in PubChem BioAssay AID1159580 (chemical genetic matrix, 2015).
In all, about 5,500 compounds went through this assay and about 2,000 (36%) were called active. Inconclusive results (about 18%) are left out. Rule as the data show it: active = normalized growth mostly below about 0.91 (no sharp cut-off); inconclusive = no clear call, values can overlap the other calls; inactive = mostly above about 0.92. The list shows a part of the results.

Assay: chemical genetic growth profiling, strain panel (AID 1159580);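 also: tested at 20 µM; growth read once vehicle control cultures reached saturation at 30 °C; 1 = growth at the plate median or of vehicle wells; lower values mean less growth of the strain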
Settings: S. cerevisiae deletion strains, growth OD
[1] = locus YAL013W, strain DEP1, hits give low values
[2] = locus YAL040C, strain CLN3, hits give low values
[3] = locus YCL061C, strain MRC1 (second series), hits give low values
[4] = locus YDR363W, strain ESC2, hits give low values
[5] = locus YER002W, strain NOP16, hits give low values
[6] = locus YNL175C, strain NOP13, hits give low values
[7] = locus YNL197C, strain WHI3, hits give low values
[8] = locus YNL224C, strain SQS1, hits give low values
[9] = locus YOR083W, strain WHI5 (second series), hits give low values

Measured: normalized growth

CCC(CO)NC(=O)C1C=C2c3cccc4[nH]cc(c34)CC2N(C)C1 (stereo unspecified)
inactive: [1] 0.986 | [2] 0.999 | [3] 1 | [4] 0.991 | [5] 0.99 | locus YGR078C, strain PAC10, hits give low values 0.977 | locus YNL128W, strain TEP1, hits give low values 0.997 | locus YNL153C, strain GIM3, hits give low values 1.02 | [6] 0.996 | [7] 0.978 | [8] 0.995 | [9] 0.996

O=C1CCC(c2ccc(-n3ccnc3)cc2)=NN1
inactive: [1] 0.984 | [2] 0.943 | [3] 1 | [4] 1 | [5] 1.01 | locus YMR263W, strain SAP30, hits give low values 1 | locus YMR307W, strain GAS1, hits give low values 1.05 | [6] 0.987 | [7] 0.979 | [8] 0.994 | [9] 0.994

N[C@@H](COP(=O)(O)O)C(=O)O
inactive: [2] 0.991 | [3] 0.989 | locus YDR150W, strain NUM1, hits give low values 1.01 | [4] 1.01 | [5] 1 | locus YJR075W, strain HOC1, hits give low values 0.984 | [6] 1.01 | [7] 0.984 | [8] 0.992 | locus YNL322C, strain KRE1, hits give low values 1.01 | [9] 1.01 | locus YPL055C, strain LGE1, hits give low values 1.01 | locus YPL241C, strain CIN2, hits give low values 0.997
